# Compound activity (PubChem BioAssay)
# MITF act: increases MITF-driven TRPM1 promoter luciferase signal; activation, % at 12.5 µM; SK-MEL-5 TRPM1-promoter luciferase, 24 h; % of positive control, neutral wells = 0; actives 0.75% (n = 300,000); AID 588334;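 active = mean activation of at least 80% with every replicate also reaching 80%; inconclusive = mean reaches 80% but some replicate falls short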;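 also: 0% = neutral control wells and 100% = parthenolide positive control wells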
# Wnt bcat act: activators of Wnt/beta-catenin signaling | Wnt/beta-catenin reporter cell assay, activator, plate reader | activation, % at 9.35 µM | actives 1.2% (n = 300,000) | AID 743398; in the data active = activation above about 30%, passing the limit was not always enough; inconclusive = no clear call, values can overlap the other calls;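 also: 0% = neutral control wells and 100% = positive control wells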
# CFTR F508del cor: CFTR F508del correction in bronchial cells. CFBE cells, YFP halide quenching; stimulated with forskolin plus potentiator P3; % fluorescence drop versus neutral controls. activity (quench increase), % at 7.58 µM. AID 720511. actives 0.36% (n = 350,000);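 active = mean added fluorescence quench of at least 8% versus neutral control, with both replicates also reaching 8%; inconclusive = only one of the mean or replicate conditions met; inactive = mean below 8% and not both replicates reaching 8%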;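 also: cells transiently co-express mutant CFTR-F508del with the halide-sensitive YFP; corrector assay measuring rescue of mutant channel to the surface after 24 h compound exposure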
# INS-1E GSIS act: GLuc luminescence reporter in INS-1E cells, primary screen for activators of glucose-dependent secretion of insulin. INS-1E GLuc reporter insulin secretion, 2-3 h. activation, % at 16.6 µM. actives 0.61% (n = 370,000). AID 743287;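 active = lowest replicate activation of at least 40%, so every replicate reaches that level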;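 also: 0% = median of neutral control wells and 100% = median of IBMX positive control wells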
# Env fusion inh: inhibitors of HIV Env-mediated cell fusion. AID 651610. HeLa-JRFL Env/CEM21 cell fusion, luciferase. actives 1.1% (n = 360,000). inhibition, % at 12.3 µM;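 active = mean replicate inhibition score of at least 50 and every replicate individually at or above 50; inconclusive = only one of the two criteria met; inactive = mean below 50 and not all replicates reaching 50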;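 also: 0% = plate neutral controls and 100% = maraviroc near 300 nM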
# * = called active by the depositor; ? = inconclusive; · = no result shown; ! = not active in a repeat; [ ] = dose if it differs, or a comment. An excerpt weighted towards active compounds, which were near 2.7% of everything screened.
SMILES,MITF act,Wnt bcat act,CFTR F508del cor,INS-1E GSIS act,Env fusion inh
C=CCNc1nc(NCc2ccco2)nc(OCC)n1,0,0,·,58*,·
Cc1c(CC(=O)N[C@H](C(=O)O)C(C)C)c(=O)oc2cc3c(cc12)CCC(C)(C)O3,60,35*,0,18,-35
Cn1c(=O)n(C)c2cc([N+](=O)[O-])c(N3CCN(C(=O)c4ccccc4)CC3)cc21,-17,·,·,·,55*
C[C@@H]1CN([C@H](C)CO)C(=O)c2cc(NC(=O)CCC(F)(F)F)ccc2O[C@@H]1CN(C)Cc1ccc(C(=O)O)cc1,·,·,1,18,·
CN[C@H]1C[C@@H](c2ccccc2)N(C(C)=O)C[C@H]1CO,·,0,-4,42*,11
Cc1ccccc1COC[C@H](CC(C)C)N1CCN(C(=O)c2cccc(C(F)(F)F)c2)CCC1=O,-3,-2,2,-20,72*
Cc1ccc(NC(=O)Nc2ccc3c(c2)OCO3)nc1,130*,?,·,4,-61
CCS(=O)(=O)c1ccc2oc(Nc3ccccc3Br)nc2c1,100*,36*,-1,-11,-72
Cc1ccccc1/C=C1\CCCc2ccccc2C1=O,·,77*,·,·,-350
COc1ccc(C(CCNCc2ccc(N(C)C)cc2)c2ccccc2)cc1 (stereo unspecified),-28,2,-1,-43,69*
CC1(Cc2ccccc2OC(F)(F)F)C(=O)Nc2cc(-c3ccccc3Cl)ccc21 (stereo unspecified),·,-2,0,-2,56*
O=C(Nc1cccnc1)/C(N=Nc1cccnc1)=C(\O)c1ccccc1,-1,·,·,75*,·
COc1ccc(OC)c(-c2nnc3n2N=C(c2ccc(OC)c(OC4CCCC4)c2)CS3)c1,-76,-9,4,·,-54
CCCCCc1ccc(-c2ccc(=O)[nH]n2)cc1,11,-16,·,·,50
C[C@H]1CN([C@@H](C)CO)C(=O)c2cc(NC(=O)NC3CCCCC3)ccc2O[C@H]1CN(C)C,·,·,3,-5,0[16.7 µM]
CO[C@H]1CN(C)C(=O)c2cc(NC(=O)Nc3ccccc3F)ccc2OC[C@@H](C)NC[C@H]1C,·,·,0,0,·
COc1ccc2[nH]c(=O)c3c(c2c1)OC(C)(C)C=C3,·,-8,·,·,136*
COc1ccc(NS(=O)(=O)c2cc(NC(=O)CCNC(=O)c3ccco3)ccc2OC)cc1,8,-4,0,0,-3
CCSc1ncccc1C(=O)N[C@@H](CCSC)C(=O)OC,·,45*,0,11,11
COCCNC(=O)C[C@@H]1C=C[C@H](NS(=O)(=O)c2ccc(C)cc2)[C@H](CO)O1,·,·,-5,24,-10[16.7 µM]
Cc1ccnc(NC(=O)C2CC(=O)N(c3ccc4c(c3)OCCO4)C2)c1 (stereo unspecified),99*,46*,-1,-2,-37
CCOC(=O)c1c(S(=O)(=O)NCCc2ccccc2)c(C)n(C)c1C,21,-1,0,-9,-3
CCOc1ccc(NC(=O)CSc2nccn2Cc2ccco2)cc1,49,10,2,·,-65
CO[C@@H]1CN(C)C(=O)c2ccc(NC(=O)c3ccccc3)cc2OC[C@H](C)N(C(C)=O)C[C@H]1C,·,·,0,5,·
COc1cccc(C#Cc2ccc([C@H]3[C@@H](CO)N(C(=O)C4CCCC4)[C@H]3C#N)cc2)c1,·,·,3,-15,69*[16.7 µM]
SMILES,MITF act,Wnt bcat act,CFTR F508del cor,INS-1E GSIS act,Env fusion inh
O=C(C[C@@H]1C[C@@H]2c3cc(NC(=O)C4CCC4)ccc3O[C@@H]2[C@@H](CO)O1)NCC(F)(F)F,·,·,1,3,90*[16.7 µM]
CC(=O)c1ccc(N=Nc2c(C)[nH][nH]c2=O)cc1,·,23,-1,·,-36
O=C(/C=C/c1ccccc1)CCN1CCOCC1,·,-1,-2,52*,-450
COc1ccc(-c2csc(NC(=S)NC(=O)/C=C/c3ccco3)n2)cc1OC,-18,-3,9.7*,-5,·
O=C(NCc1cccnc1)c1cc(C2CCCCN2C(=O)CCCc2ccccc2)on1 (stereo unspecified),·,-3,12*,18,2
COc1ccc(Cc2nc3ccc(C(=O)N4CCOCC4)cc3o2)cc1,95*,20,0,13,-59
CCCNC(=O)[C@@H]1[C@@H](CO)[C@@H]2Cn3c(ccc(-c4ccccc4OC)c3=O)[C@H]1N2C(=O)NCCC,·,·,0,14,·
CCOC(=O)N1CCN(C(=O)c2ccc3oc(CCCc4ccccc4)nc3c2)CC1,38,34*,-6,-21,-116
CC(C)CC#Cc1cnc2c(c1)C(=O)N([C@@H](C)CO)C[C@H](C)[C@H](CN(C)C(=O)c1cccnc1)O2,·,·,2,13,10[16.7 µM]
CO[C@@H]1CN(C)C(=O)c2cc(NS(=O)(=O)c3ccc(Cl)cc3)ccc2OC[C@H](C)N(C)C[C@@H]1C,·,·,-1,0,12[16.7 µM]
COc1ccccc1N1CCN(/N=C/C(Cl)=C/c2ccccc2)CC1,·,45*,-1,-25,-30
O=C(CSc1ccccc1C(=O)NCc1ccccc1)NC12CC3CC(CC(C3)C1)C2,5,-3,·,-18,76*
CC1CCN(S(=O)(=O)c2ccc3c(c2)C(=NO)c2cc(S(=O)(=O)N4CCC(C)CC4)ccc2-3)CC1,-99,·,·,·,·
C[C@H](CO)N1C[C@H](C)[C@@H](CN(C)Cc2ccc(C(F)(F)F)cc2)OCCCC[C@H](C)Oc2ccc(NC(=O)CCC(F)(F)F)cc2C1=O,·,·,3,-21,-9[16.7 µM]
COC(=O)C1=C(C(=O)OC)[C@]2([C@@H]3CC=CCN[C@@H](Cc4ccccc4)C(=O)N3Cc3ccccc3)C=C[C@H]1O2,-2,-3,2,25,73*
C[C@H](CO)N1C[C@H](C)[C@@H](CN(C)S(=O)(=O)c2ccc(F)cc2)Oc2ncc(-c3ccncc3)cc2C1=O,·,·,1,29,·
O=C(OCC(=O)N1CCc2ccccc2C1)c1c(F)cccc1Cl,115*,55*,1,8,·
CCCNC(=O)Nc1cccc(C(=O)OC)c1,5,34*,-34,-2,1
Fc1ccc(-c2csc3ncnc(N4CCN(c5ccccc5)CC4)c23)cc1,1,-6,0,4,29
CN(CC(=O)Nc1ccc(OC(F)(F)F)cc1)C(=O)Cc1c(Cl)cccc1Cl,-3,-5,-1,-50,10
CSc1ncccc1C(=O)OCc1ccc([N+](=O)[O-])cc1,14,-4,1,20,-16
Cc1ccccc1-c1nc(Cc2ccccc2)no1,118*,17,·,·,·
C[C@H](O)C#Cc1cnc2c(c1)C(=O)N([C@H](C)CO)C[C@@H](C)[C@H](CN(C)Cc1cccc(C(=O)O)c1)O2,·,·,1,15,15[16.7 µM]
O=C(NC1CCC1)[C@@H]1[C@@H](CO)[C@@H]2Cn3c(ccc(-c4ccccc4)c3=O)[C@@H]2N1CC1CC1,·,·,0,6,·
